Entries with a potency or affinity are not part of this list. The source made the active and inactive calls.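 How the source made its calls: active means a dose-response fit showing signal loss, with half-maximal concentration no higher than twice the top tested dose; inconclusive means flat fit between 30% and 70% signal loss, or poor fit; inactive means the rest.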
experiment: viability loss in HepG2 hepatoma cells – cell-based, cherry-picks, set 2, cytotoxicity control, dose response (AID 687002); conditions: ATP luminescence (CellTiter-Glo), 48 h; series mostly up to 26 µM

SMILES | outcome
C/C=C/c1cnc2c(c1)C(=O)N([C@H](C)CO)C[C@@H](C)[C@@H](CN(C)C(=O)C1CCCCC1)O2 | inactive
COc1ccc(CNC(=O)C[C@H]2CC[C@H]3[C@@H](COc4ccc(NC(=O)C5CC5)cc4C(=O)N3C)O2)cc1 | inactive
CC(=O)N1[C@@H]2c3ccc(-c4ccccc4)c(=O)n3C[C@H]1[C@H](CO)[C@H]2C(=O)Nc1ccccc1 | inactive
CC(Sc1ncnc2c1cnn2-c1ccccc1)C(=O)Nc1ccc(N2CCOCC2)cc1 (stereo not given) | inactive
COc1ccccc1C(=O)Nc1ccc2c(c1)C(=O)N(C)C[C@@H](OC)[C@H](C)CN(C)[C@@H](C)CO2 | inactive
Cc1ccc(N(C(=O)C2CCC(=O)N2)C2(C(=O)NC3CCCCC3)CCCCC2)cc1 (stereo not given) | inactive
CNC[C@@H]1OCCCC[C@H](C)Oc2ccc(NC(=O)NC(C)C)cc2C(=O)N([C@H](C)CO)C[C@H]1C | inactive
COc1ccc(NC(=O)Nc2ccc3c(c2)C(=O)N([C@H](C)CO)C[C@@H](C)[C@H](CN(C)S(=O)(=O)c2ccc(Cl)cc2)OCCCC[C@@H](C)O3)cc1 | inactive
Cc1noc(C)c1NC(=O)Nc1ccc2c(c1)C(=O)N([C@H](C)CO)C[C@H](C)[C@H](CN(C)CC1CCCCC1)O2 | inactive
CO[C@H]1CC[C@@H]2CCOc3c(C#N)cccc3C(=O)N(C)C[C@H](OC)[C@@H](C)C(=O)N(C)C[C@@H]1O2 | inactive
CC(C)NC(=O)Nc1ccc2c(c1)C(=O)N([C@H](C)CO)C[C@@H](C)[C@H](CN(C)C(=O)Nc1ccccc1)OCCCC[C@@H](C)O2 | inactive
CCCNC(=O)N(C)C[C@H]1Oc2ncc(C#CC3CCCCC3)cc2C(=O)N([C@@H](C)CO)C[C@@H]1C | inactive
C[C@@H]1CN([C@H](C)CO)C(=O)Cc2cc(NC(=O)CCCCCC(=O)Nc3ccccc3N)ccc2O[C@H]1CN(C)Cc1ccc2c(c1)OCO2 | inactive
CC(C)NC(=O)N(C)C[C@@H]1OCCCC[C@@H](C)Oc2ccc(NC(=O)c3ccccc3)cc2C(=O)N([C@H](C)CO)C[C@H]1C | inactive
Cc1noc(C)c1NC(=O)Nc1ccc2c(c1)C(=O)N(C)[C@H]1CC[C@H](CC(=O)N[C@H]3CCN(Cc4ccccc4)C3)O[C@H]1CO2 | inactive
Cc1noc(C)c1S(=O)(=O)Nc1ccc2c(c1)CC(=O)N([C@@H](C)CO)C[C@@H](C)[C@@H](CN(C)S(=O)(=O)c1cccs1)O2 | inactive
CO[C@@H]1CN(C)C(=O)c2cc(NS(=O)(=O)C3CCCCC3)ccc2OC[C@H](C)NC[C@@H]1C | inactive
C/C=C/c1ccc([C@@H]2[C@@H](CO)N3CCCCN(C(=O)Nc4ccc(OC)cc4)C[C@H]23)cc1 | inactive
C[C@@H]1CN([C@@H](C)CO)C(=O)c2cc(NC(=O)C3CCCCC3)ccc2O[C@@H](C)CCCCO[C@@H]1CN(C)C(=O)NC1CCCCC1 | inactive
C[C@H](CO)N1C[C@H](C)[C@H](CN(C)Cc2cccc(C(F)(F)F)c2)OCc2cnnn2CCCC1=O | inactive
COc1ccc(-c2cnc3c(c2)C(=O)N([C@@H](C)CO)C[C@@H](C)[C@@H](CN(C)S(C)(=O)=O)O3)cc1 | inactive
CCC(=O)N(C)C[C@H]1Oc2cc(C#CC(C)(C)O)ccc2S(=O)(=O)N([C@@H](C)CO)C[C@@H]1C | inactive
O=C(C[C@H]1C=C[C@H](NC(=O)Nc2cc(F)ccc2F)[C@@H](CO)O1)NCCCN1CCOCC1 | inactive
C[C@@H]1CN([C@H](C)CO)C(=O)c2cc(C#CC(C)(C)O)cnc2O[C@@H]1CN(C)Cc1cncnc1 | inactive
CCC(=O)N[C@H]1C=C[C@H](CC(=O)NCC2CCCCC2)O[C@@H]1CO | inactive
O=C(C[C@H]1C[C@@H]2c3cc(NC(=O)c4cccnc4)ccc3O[C@@H]2[C@@H](CO)O1)NCCc1ccccc1 | inactive
O=C(NC(=S)Nc1ccccc1)c1cc([N+](=O)[O-])ccc1N1CCOCC1 | inactive
CC(C)NC(=O)Nc1ccc2c(c1)C(=O)N([C@@H](C)CO)C[C@@H](C)[C@@H](CN(C)C(=O)c1ccncc1)OCCCC[C@@H](C)O2 | inactive
C[C@@H]1CN([C@@H](C)CO)C(=O)c2cc(NS(=O)(=O)c3ccccc3)ccc2O[C@H]1CN(C)C(=O)NC1CCCCC1 | inactive
C[C@@H]1CN([C@H](C)CO)C(=O)c2cc(-c3ccc(F)cc3)cnc2O[C@H]1CN(C)CC1CCCCC1 | inactive
